In PubChem BioAssay (NCI):
Compounds without any hit were thinned out: in the full panel of roughly 83,000, 20% have a hit.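 The endpoint reported here, percent growth, reads 100 for growth as untreated, 0 for no net growth and -100 for all cells dead.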 A number with no mark means an inactive call. Calls of active or inactive are those of the source. How the source made its calls: active means growth percent below 10; inactive means the rest.

These molecules were tested on HCT-116 colon (assay: NCI-60 one-dose screen, 48 h (100 = growth as untreated, 0 = no growth, -100 = all killed)). Details: 10 µM unless noted.
With `C1=CN2CC(c3ccccc3)=NNC2c2ccccc21` (stereo unspecified) the growth was 85.6%.
For `NC(=O)CCC(C(=O)O)N1C(=O)c2ccc(O)cc2C1=O` (stereo unspecified), the growth was 109%.
With `COC(=O)c1cc(-c2ccccc2)[nH]c1N/N=C/c1c(Cl)cccc1Cl` the growth was -1.99% (active).
Molecule `COc1ccc2c(c1)[n+]([O-])c(C(=O)/C=C/C=C(\Cl)c1cc(OC)c(OC)c(OC)c1)c(C)[n+]2[O-]` has a growth of 80.6%.
In the case of `N#Cc1c(NC(=O)c2ccccc2)sc2c1CCC(=O)C2`, the growth was 5.81% (active).
`CCOC(=O)c1nc(Nc2ccc(NC(=O)Nc3ccc(F)cc3)cc2)c2ccccc2n1` gave a growth of 101%.
Molecule `Cc1ccc2c(n1)C(=O)c1[nH]c3ccccc3c1C2=O` has a growth of 22%.
`C=CCc1c2c(c(OC)c3ccoc13)C(=O)/C(=C/c1ccccc1OC)O2` showed a growth of 21.4%.
`Cc1cccc(N2CCN(CC(O)COc3ccc(Cl)cc3)CC2)c1` (stereo unspecified) showed a growth of 89.9%.
`O=Nc1c(-c2c(O)[nH]c3ncccc23)[nH]c2ccccc12` gave a growth of 36.9%.
For `O=C1Nc2ccccc2/C1=C\c1nc(-c2ccccc2)n2ccccc12`, the growth was 76.3%.
